Results taken from the supplement of paper PMC6555819.

The sequences below were run on VDR:RXRa (NR concentration 270 nM, RXRa partner concentration 90 nM) (assay: PBM binding z-score (relative to random genomic background probes); higher = stronger binding; sequences stand for … in GC…GCGATTGACAGCGTAGAATGAAGG).
Description: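 Protein-binding microarray (Agilent 4x180K custom design, double-stranded 60-nt probes: 5' GC cap, 34-nt variable region, 24-nt constant primer region; full probe sequence given). Purified or IVT nuclear receptor:RXRα heterodimers (3:1 NR:RXRα, mostly 270:90 nM) or homodimers were incubated for 1 h in PBS with 2% milk and no ligand, then detected with Alexa488 antibodies. Fluorescence from o1-orientation probes (~5 replicates averaged) was converted to z-scores against 500 random hg19 background probes. Variable regions are seed direct-repeat (DR0–DR5) sites, all their single-nucleotide variants and half-site ablations.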

Row | Sequence | PBM binding z-score
1 | TGCATGAGGTTATAAGATCAGGGAACGTTGCAAA | 1.01
2 | CCTCTGAGGACAGAAGGTCAGAGCTGTCCGCTTT | 1.2
3 | TCTAGTAGTTGATTAGGGCAACCGAAACAGCGGA | 0.217
4 | TCGAATAGGTTACCAATGGGGCATTCAGCTTTCT | 0.811
5 | CCTTACGGGTCACGGACAGGTTATAGCATTTGGA | 4.74
6 | ACTCAAAGTTCACTAGGTAACGTAAGATTCAGCT | 4.17
7 | TAGCCTAGGTCAGATCGGGCCACTATACGCTATA | 1.39
8 | TATACAGGGTCAAAGGCAAGAGTACGAATGTCGA | 4.61
9 | CCTTACGGGTGACTCCAGGTTATAGCATCGGAGT | 0.497
10 | CAAACTAGGTCAAAGGTCAAAGTGGAGCCAACCA | 6.72
11 | CCAGACAGGTGAGAGGGTAACTCAGCCTCGATTA | -0.0785
12 | TGAATGAGGTTAAAGATCAAGGAACGTGGCGTCG | 2.09
13 | CGTCCAAGGTCAAAGGAGGTCAGTGAAGACAGAT | 6.53
14 | ATACTAAGGTGATCGTGAGGTCGTTGATACTAAC | 3.72
15 | TCGAGTAGGTTAGTCGGGGGATTCAGCCAACATA | 0.946
16 | CTACCAAGGTGAACAAGGTCGTGGATTACTATTC | 5.77
17 | CGAACTAGGTCAAGGTCAAAGTCGGTTTGTGCCA | 4.97
18 | CCGACTGGCGCAAAGGTTACCATACTCAGTACGA | 0.854
19 | GGAACGAGGGCATTCGAGTTGAAAGCATGGCGAT | 3.59
20 | TAGCCTAGGCCAGATCGGGCCAGTATACGCTATA | -0.802

Row | Sequence | PBM binding z-score
21 | CCGACTGGGGCAGAAAGGTTACCAGACCATCCGG | 0.696
22 | ATCGAAAGGTCGACGGGGTGAGTATACACCGTTT | 5.62
23 | CCTACTGGGGCAAGGTTACCATAACGCACAGCCA | 0.252
24 | ATATGTACGTTAGCTGGGGTCATTCAGACTAGGC | 5.16
25 | CAAACTAGGTCACAGCGGTCAAAGTCCGTGCGTA | 5.9
26 | TAGCCTAGGTCAGATCGAGCCAGTATACGCTATA | 0.0723
27 | TCTAGGTGGTCACGGAGGTCACACACGACGGGTA | 6.02
28 | CGTCAAAGTTCAACTAAGGTAACGGAAAGCACGC | 4.7
29 | ACAGACTGGTGATGAAGGTAACTCAGGCTATCAT | -0.35
30 | ACAGACCGGTGAGTGAAGGTAACTCAGCTGGACG | -0.63
31 | CAAACTAGGTCAAGAGGTCTAAGTCCGCTTCCCG | 3.91
32 | GCTAATTGGTCAGTAAAAGGTCACACACCGGTCG | 4.07
33 | CCTATTAGTTGACCGTAAGGGCAACCGAAGCTCG | 0.821
34 | GTACCAAAGTGAATAGGTCGTTGATGAGTAGGCG | 0.0078
35 | CCTACTGTGCCATCAGGTCATTGATATCAACGTT | 2.56
36 | TTACCAAGGTGAAAGGCCGTTGATGCACGCCTTG | 0.0595
37 | GGAACGAGGGCATTCGAGTTAATAGCATGGCGAT | 2.35
38 | CGTCCAAGGTCATAGGAGGTCCGTGAAGACAGAT | 4.88
39 | CCTACTGGGCCATTCAGAGGTCCTTGATCATATG | -0.591
40 | TCCTGTAGATCAGCAGGTTAAGAAAGCTGGCCAA | 0.177
